Measured values taken from PubChem BioAssay (NCATS).
Records with an inconclusive call do not appear. Active and inactive are the calls of the source. The call rests on the fitted dose curve; in most records, active means well fitted inhibition curve with a large enough effect; inconclusive means small, poorly fitted or top-dose-only effect; inactive means flat fitted curve, though single readings scatter.

How the values were obtained:
[1] = qHTS profiling for inhibitors of Plasmodium falciparum proliferation (AID 504749); further: nearly all actives have a fitted effect of over 60% in size;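 on activity, negative = inhibition: 0% = DMSO vehicle and full inhibition = artemisinin control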; details: P. falciparum in erythrocytes, SYBR Green DNA, 72 h
How it was run: (§1)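 P. falciparum-infected erythrocytes (0.3% parasitemia, 2.5% hematocrit) incubated with compound 72 h at 37 C, 5% CO2. Parasite DNA detected by SYBR Green after lysis, overnight at room temperature; normalised to 0.29 uM artemisinin and DMSO.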

[2] = test system: 3D7; assay: as above; details: P. falciparum in erythrocytes, SYBR Green DNA, 72 h; series mostly up to 28.7 µM
How it was run: as §1

[3] = test system: 7G8; assay: as above; details: P. falciparum in erythrocytes, SYBR Green DNA, 72 h; series mostly up to 28.7 µM
How it was run: as §1

[4] = test system: AA1029; assay: as above; details: P. falciparum in erythrocytes, SYBR Green DNA, 72 h; series mostly up to 28.7 µM
How it was run: as §1

[5] = test system: AS120; assay: as above; details: P. falciparum in erythrocytes, SYBR Green DNA, 72 h; series mostly up to 28.7 µM
How it was run: as §1

[6] = test system: ATS189; assay: as above; details: P. falciparum in erythrocytes, SYBR Green DNA, 72 h; series mostly up to 28.7 µM
How it was run: as §1

[7] = test system: ATS95; assay: as above; details: P. falciparum in erythrocytes, SYBR Green DNA, 72 h; series mostly up to 28.7 µM
How it was run: as §1

[8] = test system: C2A; assay: as above; details: P. falciparum in erythrocytes, SYBR Green DNA, 72 h; series mostly up to 28.7 µM
How it was run: as §1

[9] = test system: CP185; assay: as above; details: P. falciparum in erythrocytes, SYBR Green DNA, 72 h; series mostly up to 28.7 µM
How it was run: as §1

[10] = test system: CP191; assay: as above; details: P. falciparum in erythrocytes, SYBR Green DNA, 72 h; series mostly up to 28.7 µM
How it was run: as §1

[11] = test system: CP192; assay: as above; details: P. falciparum in erythrocytes, SYBR Green DNA, 72 h; series mostly up to 28.7 µM
How it was run: as §1

[12] = test system: CP194; assay: as above; details: P. falciparum in erythrocytes, SYBR Green DNA, 72 h; series mostly up to 28.7 µM
How it was run: as §1

[13] = test system: CP201; assay: as above; details: P. falciparum in erythrocytes, SYBR Green DNA, 72 h; series mostly up to 28.7 µM
How it was run: as §1

[14] = test system: CP203; assay: as above; details: P. falciparum in erythrocytes, SYBR Green DNA, 72 h; series mostly up to 28.7 µM
How it was run: as §1

[15] = test system: CP211; assay: as above; details: P. falciparum in erythrocytes, SYBR Green DNA, 72 h; series mostly up to 28.7 µM
How it was run: as §1

[16] = test system: CP215; assay: as above; details: P. falciparum in erythrocytes, SYBR Green DNA, 72 h; series mostly up to 28.7 µM
How it was run: as §1

[17] = test system: CP217; assay: as above; details: P. falciparum in erythrocytes, SYBR Green DNA, 72 h; series mostly up to 28.7 µM
How it was run: as §1

[18] = test system: CP237; assay: as above; details: P. falciparum in erythrocytes, SYBR Green DNA, 72 h; series mostly up to 28.7 µM
How it was run: as §1

[19] = test system: CP238; assay: as above; details: P. falciparum in erythrocytes, SYBR Green DNA, 72 h; series mostly up to 28.7 µM
How it was run: as §1

[20] = test system: CP247; assay: as above; details: P. falciparum in erythrocytes, SYBR Green DNA, 72 h; series mostly up to 28.7 µM
How it was run: as §1

[21] = at 28.7 µM (top of the series), parasite line A
[22] = at 28.7 µM (top of the series), parasite line B
Potency means the concentration at half of the fitted maximal effect.

Oc1c(Cl)cc(Cl)cc1Sc1cc(Cl)cc(Cl)c1O
inactive: activity, negative = inhibition [1, 21] -0.752% | activity, negative = inhibition [1, 22] -1.75% | Potency [2] | Potency [3] | Potency [4] | Potency [5] | Potency [6] | Potency [7] | Potency [8] | Potency [9] | Potency [10] | Potency [11] | Potency [12] | Potency [13] | Potency [14] | Potency [15] | Potency [16] | Potency [17] | Potency [18] | Potency [19] | Potency [20]

CN=C(NC#N)NCCSCc1csc(N=C(N)N)n1
inactive: activity, negative = inhibition [1, 21] 2.51% | activity, negative = inhibition [1, 22] -0.371% | Potency [2] | Potency [3] | Potency [4] | Potency [5] | Potency [6] | Potency [7] | Potency [8] | Potency [9] | Potency [10] | Potency [11] | Potency [12] | Potency [13] | Potency [14] | Potency [15] | Potency [16] | Potency [17] | Potency [18] | Potency [19] | Potency [20]

CC(C)(C)CC(C)(C)c1ccc(OCCOCC[N+](C)(C)Cc2ccccc2)cc1
active: Potency ([1]; parasite line A) 3.55 µM | Potency ([1]; parasite line B) 5.01 µM | Potency [2] 1.78 µM | Potency [3] 1.58 µM | Potency [4] 4.47 µM | Potency [5] 5.01 µM | Potency [6] 7.08 µM | Potency [7] 3.98 µM | Potency [8] 3.16 µM | Potency [9] 3.55 µM | Potency [10] 1.58 µM | Potency [11] 4.26 µM | Potency [12] 3.79 µM | Potency [13] 4.78 µM | Potency [14] 4.78 µM | Potency [15] 4.26 µM | Potency [16] 5.36 µM | Potency [17] 4.47 µM | Potency [18] 2.51 µM | Potency [19] 4.47 µM | Potency [20] 3.98 µM

Nc1ccc(C(=O)Nc2ccccc2N)cc1
inactive: activity, negative = inhibition [1, 21] -0.627% | activity, negative = inhibition [1, 22] 14.4% | Potency [2] | Potency [3] | Potency [4] | Potency [5] | Potency [6] | Potency [7] | Potency [8] | Potency [9] | Potency [10] | Potency [11] | Potency [12] | Potency [13] | Potency [14] | Potency [15] | Potency [16] | Potency [17] | Potency [18] | Potency [19] | Potency [20]

O=C(O)CCCCC(=O)O
inactive: activity, negative = inhibition [1, 21] -0.183% | activity, negative = inhibition [1, 22] 5.83% | Potency [2] | Potency [3] | Potency [4] | Potency [5] | Potency [6] | Potency [7] | Potency [8] | Potency [9] | Potency [10] | Potency [11] | Potency [12] | Potency [13] | Potency [14] | Potency [15] | Potency [16] | Potency [17] | Potency [18] | Potency [19] | Potency [20]

Cc1c(F)c(N2CCNC(C)C2)cc2c1c(=O)c(C(=O)O)cn2C1CC1 (configuration not stated)
inactive: activity, negative = inhibition [1, 21] 8.42% | activity, negative = inhibition [1, 22] 6.98% | Potency [2] | Potency [3] | Potency [4] | Potency [5] | Potency [6] | Potency [7] | Potency [8] | Potency [9] | Potency [10] | Potency [11] | Potency [12] | Potency [13] | Potency [14] | Potency [15] | Potency [16] | Potency [17] | Potency [18] | Potency [19] | Potency [20]

CC(O)(P(=O)(O)O)P(=O)(O)O
inactive: activity, negative = inhibition [1, 21] 10.5% | activity, negative = inhibition [1, 22] 4.89% | Potency [2] | Potency [3] | Potency [4] | Potency [5] | Potency [6] | Potency [7] | Potency [8] | Potency [9] | Potency [10] | Potency [11] | Potency [12] | Potency [13] | Potency [14] | Potency [15] | Potency [16] | Potency [17] | Potency [18] | Potency [19] | Potency [20]

COc1cc(C(=S)N2CCOCC2)cc(OC)c1OC
inactive: activity, negative = inhibition [1, 21] 7.95% | activity, negative = inhibition [1, 22] 9.84% | Potency [2] | Potency [3] | Potency [4] | Potency [5] | Potency [6] | Potency [7] | Potency [8] | Potency [9] | Potency [10] | Potency [11] | Potency [12] | Potency [13] | Potency [14] | Potency [15] | Potency [16] | Potency [17] | Potency [18] | Potency [19] | Potency [20]

CC(=O)Oc1ccc(C(c2ccc(OC(C)=O)cc2)c2ccccn2)cc1
inactive: activity, negative = inhibition [1, 21] 0.325% | activity, negative = inhibition [1, 22] 3.02% | Potency [2] | Potency [3] | Potency [4] | Potency [5] | Potency [6] | Potency [7] | Potency [8] | Potency [9] | Potency [10] | Potency [11] | Potency [12] | Potency [13] | Potency [14] | Potency [15] | Potency [16] | Potency [17] | Potency [18] | Potency [19] | Potency [20]

Cc1cc(=O)n(-c2ccccc2)n1C
inactive: activity, negative = inhibition [1, 21] 5.57% | activity, negative = inhibition [1, 22] 10.3% | Potency [2] | Potency [3] | Potency [4] | Potency [5] | Potency [6] | Potency [7] | Potency [8] | Potency [9] | Potency [10] | Potency [11] | Potency [12] | Potency [13] | Potency [14] | Potency [15] | Potency [16] | Potency [17] | Potency [18] | Potency [19] | Potency [20]

C[C@H](O)C(=O)Nc1c(I)c(C(=O)NC(CO)CO)c(I)c(C(=O)NC(CO)CO)c1I
inactive: activity, negative = inhibition ([1]; at 12.8 µM (top of the series), parasite line A) -8.8% | activity, negative = inhibition ([1]; at 12.8 µM (top of the series), parasite line B) 10.5% | Potency [2] | Potency [3] | Potency [4] | Potency [5] | Potency [6] | Potency [7] | Potency [8] | Potency [9] | Potency [10] | Potency [11] | Potency [12] | Potency [13] | Potency [14] | Potency [15] | Potency [16] | Potency [17] | Potency [18] | Potency [19] | Potency [20]

Nc1ccc(/C=C/c2ccc(N)cc2S(=O)(=O)O)c(S(=O)(=O)O)c1
inactive: activity, negative = inhibition [1, 21] -8.57% | activity, negative = inhibition [1, 22] 7.68% | Potency [2] | Potency [3] | Potency [4] | Potency [5] | Potency [6] | Potency [7] | Potency [8] | Potency [9] | Potency [10] | Potency [11] | Potency [12] | Potency [13] | Potency [14] | Potency [15] | Potency [16] | Potency [17] | Potency [18] | Potency [19] | Potency [20]
